Sampled rows, rich in hits. Any-hit rate of the full collection: about 2.4%.
D2 ag-1 = activates the human D2 dopamine receptor; DiscoveRx PathHunter D2 beta-arrestin, luminescence, 90 min; 100% = 57 uM dopamine signal; 360,000 compounds, 0.084% hits; AID 624465; activation, % (no concentration beside the values); in the data active = activation above about 40%; inconclusive = between about 15% and that limit
Target sequence (P14416 whole entry, looked up): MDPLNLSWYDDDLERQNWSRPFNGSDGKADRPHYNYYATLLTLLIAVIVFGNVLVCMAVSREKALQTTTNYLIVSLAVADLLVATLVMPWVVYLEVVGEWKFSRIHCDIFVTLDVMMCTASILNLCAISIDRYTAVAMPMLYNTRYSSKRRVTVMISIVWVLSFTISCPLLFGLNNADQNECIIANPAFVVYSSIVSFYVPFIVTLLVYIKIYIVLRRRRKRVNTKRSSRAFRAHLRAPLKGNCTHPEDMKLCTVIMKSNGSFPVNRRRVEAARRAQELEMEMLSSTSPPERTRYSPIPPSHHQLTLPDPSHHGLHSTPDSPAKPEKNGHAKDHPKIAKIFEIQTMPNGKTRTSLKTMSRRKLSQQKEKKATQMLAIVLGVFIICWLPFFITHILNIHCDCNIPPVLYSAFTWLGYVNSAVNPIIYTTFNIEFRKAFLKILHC
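Agonist mode: compounds alone added to overnight-plated D2 PathHunter cells for 90 min at 37 C, with 57 uM final dopamine (EC100) defining full response. Beta-arrestin recruitment detected by chemiluminescent reagent, read after 1 h at ambient temperature.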
D2 antagonist = D2 dopamine receptor (human) antagonism; P14416; HEK293 TREx D2 cells, calcium flux, dopamine EC80; inhibition, % at 10 µM; 340,000 compounds, 2% hits; AID 485344; in the data active = inhibition above about 30%; inactive = below that, where a call was filed; also: 0% is about no effect
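Read-out: kinetic calcium fluorescence (1 cycle/s) in inducible HEK293 T-REx D2 cells after an EC80 dopamine addition that followed 180 s compound preincubation. Loss of the dopamine response indicates antagonism.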
D2 PAM-1 = positive allosteric modulators of human D2 dopamine receptor; potentiation, % (concentration not given with the values); DiscoveRx D2 beta-arrestin cells, luminescence, 90 min; 100% = 57 uM dopamine signal; 360,000 compounds, 0.23% hits; AID 624464; in the data active = potentiation above about 50%; inconclusive = mostly about 30% to 49%
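PathHunter D2 cells, attached overnight at 37 deg C, received compound in DMSO plus dopamine at EC20 (50 nM final) for 90 min at 37 deg C. Beta-arrestin recruitment was read as luminescence after 1 h with detection reagent at ambient temperature.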
D2 ag-2 = D2 dopamine receptor (human) agonism; P14416; HEK293 T-REx D2 cells, calcium flux agonist mode; activation, % at 2 µM; 340,000 compounds, 0.53% hits; AID 485358;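 active = activation over 3 SD above normal in the single-dose calcium agonist read, cut at about 30% in these data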; also: 0% is about no effect
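Agonism scored from kinetic calcium signal (1 read/sec, 180 s) following compound pin transfer, after a 10 s baseline. Cells: HEK293 Trex line expressing inducible D2 receptor coupled to calcium, dye-loaded after overnight culture at 30 C.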
D2 PAM-2 = D2 dopamine receptor (human) potentiation; P14416; HEK293 T-REx D2, calcium flux, EC20 dopamine potentiation; potentiation, % at 10 µM; 340,000 compounds, 0.34% hits;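 active = potentiation over 3 SD above the plate norm, cut at about 30% in these data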; also: 0% is about no effect
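Potentiation of an EC20 dopamine calcium response is measured in a force-coupled, tetracycline-inducible Hek293 Trex D2 line. Compound-only kinetic reads over 180 s flag agonists before dopamine addition.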
D3 ag = D3 receptor agonism confirmed, beta-arrestin readout. AID 720506. Potency, µM (top dose mostly 76.9 µM), for the others: top-dose activation, actives largely listed as activators. DiscoveRx D3 beta-arrestin cells, luminescence, 90 min. shares compounds with D2 ag-2. 2,300 compounds, 4% hits;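 also: potency is read from the fitted curve at half-maximal effect; 100% = dopamine control response; nearly all actives have a fitted effect of over 70% in size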
D2 ag-3 = D2 receptor agonism, beta-arrestin counterscreen | DiscoveRx PathHunter D2 beta-arrestin, luminescence, 90 min; response scale: percent relative to full dopamine signal | AID 720507 | Potency, µM (series often up to 76.9 µM), inactives show top-dose activation, most hits filed as activators | 2,300 compounds, 5.9% hits | shares compounds with D2 ag-2; also: potency is read from the fitted curve at half-maximal effect; % of control where 0% means no effect; nearly all actives have a fitted effect of over 70% in size
* hit, by the source's call; ? = inconclusive; . = no result given. Unless noted, calls follow the shape of the dose curve; as a rule, active = well fitted activation curve with a large enough effect; inconclusive = small, poorly fitted or top-dose-only effect; inactive = flat fitted curve, though single readings scatter.

SMILES	D2 ag-1	D2 antagonist	D2 PAM-1	D2 ag-2	D2 PAM-2	D3 ag	D2 ag-3
O=C(O)CC(NC(=O)c1ccco1)c1ccco1 (configuration not stated)	-2.7	-2.8	4.7	0.8	-0.6	.	.
C=CCn1c(-c2ccc(OC)cc2)csc1=Nc1c(C)n(C)n(-c2ccccc2)c1=O	?	53.6*	-25.3	66.7*	-15.2	-7.7%	?
CC1CC(C)CN(C(=O)C(NS(=O)(=O)c2ccc3c(c2)oc(=O)n3C)C(C)C)C1 (configuration not stated)	-2.7	-13.2	-7.5	0.6	3.0	.	.
O=C1CC(=C2c3ccccc3-c3ccccc32)C(=O)N1CCCCN1CCN(c2ccccc2)CC1	12.9	43.9*	-13.0	73.5*	-16.4	8.1%	22.9%
COc1ccccc1N1CCN(CC(O)COc2ccc(S(=O)(=O)N3CCOCC3)cc2)CC1 (configuration not stated)	?	92.3*	-19.2	71.3*	-16.9	-6.4%	?
CCOC(=O)CN1C(=O)C(Sc2n[nH]c(-c3cccc(C)c3)n2)CCc2ccccc21 (configuration not stated)	-0.1	-13.4	-21.9	-0.5	-22.1	.	.
CC(=O)Nc1sc2c(c1CN1CCN(c3ccccn3)CC1)CCCC2	-2.6	-9.7	-30.7	16.1	-24.1	.	.
CCOc1cc(/C=C(\C#N)C(=O)Nc2ccc(C)cc2)ccc1OCc1cc(=O)n2nc(CC)sc2n1	.	.	.	-0.4	-2.8	.	.
O=C(CCN1C(=O)COc2ccccc21)NCCCN1CCN(c2ccccc2F)CC1	13.8	82.0*	-13.8	69.2*	-26.3	17.1%	19.2%
O=C(CSc1nc2c([nH]c3ccccc32)c(=O)n1-c1ccc(F)cc1)NC1CCCCC1	.	.	.	0.5	-5.9	.	.
CC(Nc1n[nH]c(=O)[nH]c1=O)C(=O)N/N=C/c1ccccc1 (configuration not stated)	-5.0	7.4	-6.7	-0.5	8.7	-1.9%	-3.5%
COc1cccc(-n2ccnc2SCC(=O)Nc2c(C)cc(C)cc2C)c1	.	.	.	0.9	12.2	.	.
N#Cc1cnc(SCC(=O)Nc2ccccc2C(F)(F)F)nc1N	-0.3	32.0*	-7.4	1.3	-0.7	.	.
COc1ccc(OCc2cc(C(=O)NC3CCc4ccccc43)no2)c(Cl)c1 (configuration not stated)	-1.4	-12.5	-12.3	58.5*	-23.3	-3.3%	-0.9%
COc1ccc(N2CCN(CC(O)COc3ccc(F)cc3)CC2)cc1 (configuration not stated)	-0.5	-12.7	-13.1	-0.3	0.3	.	.
Cc1ccc(-n2c3c(cc(C(=O)Nc4ccccc4C(N)=O)c2=O)C(=O)CC(C)(C)C3)cc1	.	.	.	.	-3.2	.	.
CC(OC(=O)c1nc(Cl)ccc1Cl)C(=O)NC1CCCCC1C (configuration not stated)	15.0	5.6	-4.7	-0.1	-6.7	-3.5%	-1.3%
Cc1cc2oc(C(=O)Nc3cccc(-c4nc5ccccc5o4)c3)c(C)c2cc1C	.	.	.	-1.4	-2.3	.	.
Cc1nc2c(C(=O)N(C)Cc3ccccc3)c[nH]n2c(=O)c1Cc1ccc(Cl)cc1	.	.	.	.	-8.9	.	.
O=C(NC1CCCCCC1)C1CCN(C(=O)N2CCOc3ccc(Cl)cc32)CC1	.	.	.	1.2	-3.1	.	.
CCOC(=O)N1CCC(N2CCCC(C(=O)c3cccc(OC)c3)C2)CC1 (configuration not stated)	3.0	40.1*	-29.5	50.5*	-23.9	-10.4%	3.3%
Cc1cc(=O)oc(C)c1C(=O)N1CCN(Cc2ccc3c(c2)OCO3)CC1	4.4	16.4	-10.1	-0.3	7.0	1.7%	16.2%
COc1ccc(C)cc1NC(=O)CNC(c1ccccc1)c1ccccc1	-3.1	37.2*	-10.6	1.0	4.9	.	.
CCCCC1CCC(C(=O)N2CC(=O)Nc3ccc(Cl)cc3C2c2ccc(F)cc2)CC1 (configuration not stated)	.	.	.	-0.1	-5.6	.	.
CCc1cccc(-n2nnc(S(=O)(=O)c3ccc(OC)cc3)c2C)c1	.	.	.	0.3	0.4	.	.
SMILES	D2 ag-1	D2 antagonist	D2 PAM-1	D2 ag-2	D2 PAM-2	D3 ag	D2 ag-3
CCOC(=O)N1CCN(C/C(C)=C/c2ccccc2)CC1	?	63.4*	21.9	63.3*	-29.0	11.2%	?
COC(=O)c1[nH]c2ccccc2c1NC(=O)CN1CCN(C(=O)c2ccco2)CC1	?	20.6	9.4	58.1*	-19.4	?	19.5%
O=S(=O)(NCCc1cn2ccccc2n1)c1ccc(-c2ccccc2)cc1	0.6	1.0	-5.4	-0.3	2.2	.	.
COc1ccc(NS(=O)(=O)c2cccc(C(=O)NNC(=O)c3ccc(C)o3)c2)cc1	-1.6	-4.8	-2.5	0.1	-10.7	2.5%	1.8%
Cc1cc(C)c2c(NC(=O)c3ccccc3Cl)c(C(=O)NCc3ccc(Cl)cc3)sc2n1	.	.	.	-0.2	-5.3	.	.
O=C(NCCOC(=O)c1ccc(C(=O)OCCNC(=O)c2cccnc2)s1)c1cccnc1	-4.8	28.8	-2.0	69.2*	-28.2	-7.6%	-3.7%
COc1cccc(NC(=O)CSc2nc(=O)[nH]c3c2CCCC3)c1	.	.	.	0.7	3.7	.	.
Clc1ccc(CN2CCN(c3ccccc3)CC2)cn1	?	89.9*	11.0	74.1*	-21.8	?	?
O=C(CCN1CCN(c2ccccc2)CC1)NNC(=O)Cc1c(F)cccc1Cl	6.5	60.2*	-39.0	79.0*	-23.8	?	14.1%
CC(C)n1cnc2c(Nc3ccc(C(=O)O)cc3)nc(Cl)nc21	-1.9	-15.8	0.7	-0.5	10.2	.	.
CCCS(=O)(=O)N1CCCC(C(=O)NCCCN2CCN(c3cccc(Cl)c3)CC2)C1 (configuration not stated)	6.9	51.2*	-29.1	47.6*	-22.6	?	21.6%
COc1ccc(CNC(=O)CSc2nc(SC)ns2)cc1	-2.7	-6.0	-3.6	-0.5	-10.5	-9.6%	-3.4%
Cc1cc(C)nc(N2CCCC(C(=O)NCc3ccc4c(c3)OCO4)C2)n1 (configuration not stated)	-6.0	-5.4	-5.2	-0.7	1.0	.	.
CC(CCN1CCN(c2ccccn2)CC1)c1ccccc1 (configuration not stated)	?	62.7*	4.4	73.7*	-19.3	?	?
O=C(Nc1ccnn1C1CCN(Cc2cc3ccccc3[nH]2)CC1)C1CCOC1 (configuration not stated)	.	28.1	.	41.6*	-22.0	-5.6%	0.1%
Cc1ccc(NC(=O)Cn2c(=O)n(CCc3ccccc3)c(=O)c3c4c(sc32)CCCC4)c(C)c1	.	.	.	0.2	-6.3	.	.
CCCN(CCC)CCNC(=O)c1cc2c(-c3ccc(Cl)cc3)nn(C)c2s1	?	37.0*	-3.2	45.0*	-16.4	12.3%	?
Cc1ccc(-c2cn3c(n2)sc2cc(C(=O)NC4CCCCC4)ccc23)cc1	.	.	.	1.0	4.0	.	.
CCC(C(=O)NCc1cc(OC)ccc1OC)n1nc(C)c2sc3ccccc3c2c1=O (configuration not stated)	.	.	.	1.9	3.3	.	.
O=C(CSc1nnc(-c2cccc(Br)c2)o1)N1CCOCC1	-0.9	12.7	5.4	0.4	2.0	-4.4%	3.1%
